Screening data deposited in PubChem by National Center for Advancing Translational Sciences (NCATS).
HPGD block: blocks human HPGD enzyme activity; 150,000 compounds, 4.3% hits; P15428; purified HPGD, NADH fluorescence kinetic, PGE2 substrate; AID 894; Potency, µM, actives largely listed as inhibitors
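NADH formation kinetics: reaction with 30 uM PGE2 and 1 mM NAD+ (final), 20 nM enzyme, Tris-HCl pH 8 with Tween 20, after 15 min compound preincubation at room temperature. Fluorescence change, last versus first of five reads.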
PNC assembly inh: inhibitors of perinucleolar compartment assembly; PC3M PTB-GFP, PNC prevalence imaging, 16 h; active compounds read low; activity change (PNC), negative = inhibition, % at 10 µM; 140,000 compounds, 3.1% hits; AID 2417;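 active = readout at or below -70, meaning at least 70% loss of cells showing the perinucleolar compartment, a nuclear body marking cancer cells; inconclusive = readout between -30 and a set limit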
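Read-out is percentage of cells bearing a perinucleolar compartment, from automated 20x imaging of fixed, Hoechst-stained PC3M PTB-GFP cells. Cells were seeded 4 h, then exposed 16 h to compound (23 nl of library stock) in duplicate plates.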
ALDH1A1 block: inhibitors of human aldehyde dehydrogenase 1A1; P00352; Purified ALDH1A1, NADH fluorescence, propionaldehyde substrate; Potency, µM (top dose mostly 75.3 µM), actives largely listed as inhibitors; 220,000 compounds, 7.3% hits; AID 1030
Target sequence (P00352 whole entry, looked up): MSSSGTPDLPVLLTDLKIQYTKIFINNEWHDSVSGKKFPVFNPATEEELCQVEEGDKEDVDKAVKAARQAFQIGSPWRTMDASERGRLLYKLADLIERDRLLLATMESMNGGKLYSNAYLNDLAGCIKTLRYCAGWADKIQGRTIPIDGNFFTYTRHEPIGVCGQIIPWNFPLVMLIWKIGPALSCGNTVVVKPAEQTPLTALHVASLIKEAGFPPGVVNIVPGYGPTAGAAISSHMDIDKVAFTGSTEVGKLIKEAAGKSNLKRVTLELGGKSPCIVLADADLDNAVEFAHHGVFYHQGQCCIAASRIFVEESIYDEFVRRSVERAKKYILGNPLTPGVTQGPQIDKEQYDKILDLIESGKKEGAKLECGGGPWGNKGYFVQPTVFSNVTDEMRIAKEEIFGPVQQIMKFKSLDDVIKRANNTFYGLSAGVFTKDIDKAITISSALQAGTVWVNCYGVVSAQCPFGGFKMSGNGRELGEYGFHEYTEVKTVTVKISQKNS
Numbers stand for hits; n = inactive; u = inconclusive; x = not tested or not shown; [ ] = dose if it differs, or a comment. This is a sample that favours compounds with a hit; in the whole collection about 11% have one here. Unless noted, calls follow the shape of the dose curve; as a rule, active = well fitted inhibition curve with a large enough effect (not every such curve was filed as active); inconclusive = small, poorly fitted or top-dose-only effect, or another doubt; inactive = no such curve, though single readings can be large or run the other way.

SMILES | HPGD block | PNC assembly inh | ALDH1A1 block
COc1ccc(C(C)=O)cc1COC(=O)c1cccnc1SC | x | x | 10µM
C=C1C(C2(C)C=CC(=O)C(C)(C)C2CC(=O)OC)CC[C@@]2(C)C(c3ccoc3)OC(=O)C3OC132 (stereo partly specified) | n | x | n
Cc1ccc(-c2nn(-c3ccccc3)cc2CNCc2ccccc2)cc1 | x | x | 22µM
Cc1ccc(S(=O)(=O)/N=C2/C=C(Sc3ncn[nH]3)C(=O)c3ccccc32)cc1 | 0.89µM | n | 13µM
CC(C)(C)c1[nH]nc2c1C(c1cccnc1)C(C#N)=C(N)O2 (stereo unspecified) | n | u | u
Cc1ccccc1Sc1c(C#N)c(-c2ccccc2)nn1C | n | n | u
CCn1c(SCC(=O)Nc2nonc2C)nnc1-c1ccco1 | u | n | 14µM
CC(=O)Nc1cccc(NC(=O)CSc2nnc(Cc3cccn3C)n2CCc2ccccc2)c1 | x | u | n
O=C(c1ccccc1F)N(NC(=O)C(O)(c1ccccc1)c1ccccc1)c1ccccc1 | n | n | u
CCC1=C2CC[C@H]3C(=O)N(CC(=O)OC)C(=O)[C@H]3[C@H]2[C@@]2(C)C(=O)N(CC3CC3)C(=O)N2C1=O | n | x | n
COc1ccc(-c2nnc(SCCc3ccccc3)n2N)cc1 | n | n | n
CCn1c(SCC(=O)Nc2cc(C)on2)nnc1-c1ccc(OC)cc1 | x | x | n
CCOc1ccc(CNC(=S)N/N=C/c2ccncc2)cc1 | n | n | n
Cc1cc(C(=O)COC(=O)c2cc(O)c3ccccc3c2O)c(C)n1CC1CCCO1 (stereo unspecified) | x | x | 28.2µM
O=S(=O)(c1ccc(Br)cc1)N1CCN(S(=O)(=O)c2ccc(Br)cc2)CC1 | n | x | n[13.5 µM]
CCn1c2ccccc2c2nnc(SCc3cc(=O)n4ccsc4n3)nc21 | n | n | n
N[C@@H](Cc1ccccc1)C(=O)O | n | x | n[13.5 µM]
Cc1cc2c(cc(C(=O)NCCCN3CCOCC3)n2Cc2ccc(Cl)cc2)o1 | 12.6µM | u | u
O=C(CSc1nnc2scc(-c3ccccc3)n12)NCc1ccc2c(c1)OCO2 | n | n | n
O=C(CSc1ccc(-c2ccco2)nn1)NCc1ccccc1Cl | n | n | u
OCCNC(=S)Nc1ccc2c(c1)OCCO2 | x | x | n
CCN(CC)S(=O)(=O)c1cccc(C(=O)c2c(C)cc3ccccn23)c1 | n | -94 | n
N#CCCN1CCN(C2=NC(=O)C(=C3CCCCC3)S2)CC1 | u | n | 1.26µM
CCOc1ccccc1NC(=O)CSc1nnc(-c2ccco2)n1Cc1ccco1 | n | n | u
CCN1C(=O)[C@H]2[C@H]3[C@H](O)[C@H](O)C/C(=N/OC[C@@H](O)COCc4ccco4)[C@H]3CC[C@@H]2C1=O | x | x | n[13.5 µM]
SMILES | HPGD block | PNC assembly inh | ALDH1A1 block
S=c1[nH]nc(Cc2ccccc2)n1-c1ccccc1 | u | n | u
CCN1C(=O)C(O)(CC(=O)c2ccccn2)c2ccccc21 (stereo unspecified) | n | n | u
C#CC(C)(C)NC(=O)c1sccc1Oc1ccc(F)cc1[N+](=O)[O-] | x | x | n
CCOC(=O)C1CCN(C(=O)COc2ccc(S(=O)(=O)NC(C)(C)C)cc2)CC1 | n | n | n
COc1ccc(C2CC(=O)Nc3n[nH]c(-c4ccccc4)c32)cc1OC (stereo unspecified) | x | x | n
O=C(CCl)Nc1cc2[nH]c(=O)[nH]c2cc1Br | x | x | 2µM
CC(C)CSc1nc2c(c(=O)[nH]c(=O)n2C)n1CCc1ccccc1 | n | n | n
Cc1[nH]n(C(N)=S)c(=O)c1N=Nc1ccc(S(=O)(=O)N2CCCCCC2)cc1 | 16µM | n | 11µM
CCOc1ccc(OCC)c(Nc2cc(C)nc3nc(C)nn23)c1 | 0.501µM | n | n
COC(=O)c1c(C)cc(C)n2c1nc1ccccc12 | u | n | u
Cc1cc(C(=O)N/N=C/c2cccnc2)cs1 | n | -114 | n
Cc1c2c(nc3nc4ccccc4n13)CC(C)(C)CC2=O | n | n | n
O=C(Nc1nccs1)c1ccccn1 | x | x | n
CN1CCC(Nc2ncc3ncnc(Nc4ccc(F)c(Cl)c4)c3n2)CC1 | u | x | n
Cc1ccc2nc(NC(=O)COC(=O)c3ccccn3)sc2c1 | x | x | n
O=C(Cn1cccn1)c1ccccc1 | x | x | n
O=C(CN1CCCCC1)Nc1ccccc1-c1ccccc1 | n | n | 19µM
CCCCCCCC1=CC2=C(Cl)C(=O)C(C)(OC(C)=O)C(=O)C2=CO1 (stereo unspecified) | n | x | n
Cc1nc(Sc2ccc(Br)cc2)c(C#N)c(C)c1[N+](=O)[O-] | x | x | n
O=C(CCc1cnccn1)NC1CCCc2c1cnn2-c1ccc(F)cc1F (stereo unspecified) | x | x | n
COc1ccc(/C=C(/NC(=O)c2cccs2)C(=O)NCc2ccco2)cc1OC | x | x | n
NCCC[C@@H](CC(=O)N[C@@H]1CCNC[C@H]1C(=O)N[C@H](CC(=O)N[C@@H](CCC(=O)O)CC(=O)O)Cc1ccccc1)NC(=O)C[C@H](CO)NC(=O)[C@@H]1CCCC[C@H]1N | n | x | n
O=C(Nc1ccccc1)N(Cc1ccccc1)C1=NCCS1 | n | u | n
NNc1ccc(Cl)nn1 | x | x | 18µM
Cc1cc(OCc2ccc(C(=O)NN=C3CCCC3)cc2)ccc1Cl | n | n | u
SMILES | HPGD block | PNC assembly inh | ALDH1A1 block
O=C1C2C3C=CC(CC3)C2C(=O)N1/N=C/c1ccc(O)c(O)c1 (stereo unspecified) | n | n | u
Cc1ccc(OCCNc2cc(N3CCN(CCO)CC3)ccc2[N+](=O)[O-])cc1C | 35.5µM | n | u
Cc1ccc(N(C(=O)Nc2ccccc2)C2=NCC(C)S2)cc1 (stereo unspecified) | 11.2µM | n | n
Cc1c(C(=O)OCC2CCCO2)[nH]c2c1C(=O)CC(c1ccc(N(C)C)cc1)C2 (stereo unspecified) | n | n | 11µM
COc1ccc(OCC(=O)N/N=C(\C)CC(=O)Nc2ccc(OC)cc2[N+](=O)[O-])cc1 | x | x | 20µM
CCOc1cc(/C=N/n2cnnc2)ccc1OS(=O)(=O)c1ccc(C)cc1 | x | x | 22µM
CCOC(=O)[C@]1(C(NC(=O)OC)c2ccccc2)CCCC1=O (stereo partly specified) | x | x | n[13.5 µM]
CC(C)CO/N=C1/C[C@@H](O)[C@@H](O)[C@@H]2[C@@H]3C(=O)N(c4cccc(Oc5ccccc5)c4)C(=O)[C@H]3CC[C@@H]12 | x | x | n[13.5 µM]
CCOC(=O)c1c(C)[nH]c(C)c1C(=O)CN1C(=O)NC2(CCC(C)CC2)C1=O (stereo unspecified) | n | u | n
CCOC(=O)CSc1nc2cc(C(=O)N3CCC(C(N)=O)CC3)ccc2c(=O)n1-c1ccccc1 | n | n | n
O=C1C(=C2CCCCC2)SC(=S)N1Cc1ccco1 | u | n | 18µM
COc1ccc(-n2c(C)nc3cc(C(=O)NCCN4CCOCC4)ccc32)cc1 | n | u | n
CN(C)c1ccccc1CN1CCCN(Cc2ccccc2N(C)C)C1c1ccncc1 | n | x | u
COC(=O)c1ccccc1S(=O)c1snnc1C (stereo unspecified) | x | x | n
CCOC(=O)c1c(N/N=C/c2cccnc2)n[nH]c1C | x | x | n
O=C(c1cccnc1)N1CCN(Cc2cccc(Br)c2)CC1 | n | n | 10µM
